# Assay outcomes as filed in PubChem.
# BAZ2B block: inhibitors of human BAZ2B bromodomain; Q9UIF8; AlphaScreen BAZ2B-H3K14Ac peptide displacement; Potency, µM (series often up to 114 µM), inactives show top-dose activity change, negative = inhibition, actives largely listed as inhibitors; 4.4% of 360,000 active; AID 504333; further: on the % scale 0 is the no-effect control and ±100 the full control effect; nearly all actives have a fitted effect of over 60% in size
#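 Protein-peptide AlphaScreen: BAZ2B 50 nM, b-H3K14Ac 50 nM, 1x PBS pH 7.4 + 0.01% Tween-20. Preincubation 30 min RT; cpd 30 min RT (top 110 uM); beads 20 min RT, light-protected.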
# JMJD2A Tudor: inhibitors of human JMJD2A Tudor domain. Potency, µM (highest dose often 114 µM), inactives show at the highest dose activity change, negative = inhibition, hits mostly inhibitors. 4.4% of 390,000 active. AlphaScreen JMJD2A-Tudor / H3K4me3 peptide binding. O75164; further: on the % scale 0 is the no-effect control and ±100 the full control effect; nearly all actives have a fitted effect of over 50% in size
# L3MBTL1 inh: L3MBTL1 (human) inhibition. 0.66% of 230,000 active. AlphaScreen L3MBTL1–H3K9me1 peptide binding. Potency, µM (highest dose often 57.1 µM), without a hit: at the top dose activity, negative = inhibition, actives largely listed as inhibitors. AID 485360; further: on the % scale 0 is the no-effect control and ±100 the full control effect; nearly all actives have a fitted effect of over 60% in size
#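 L3MBTL1 (50 nM) pre-complexed 30 min with biotinylated H3(1-15)K9me1 peptide (75 nM), then compounds added for 30 min at room temperature; AlphaScreen streptavidin donor/nickel chelate acceptor beads (10 ug/mL final) read after 30 min dark incubation.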
# HP1b chromo inh: blocks HP1-beta chromodomain binding to methylated histone tails; Potency, µM (titrated, usually from 114 µM), for the others: at the highest dose activity change, negative = inhibition, actives largely listed as inhibitors; P83916; 0.56% of 390,000 active; AlphaScreen HP1-beta / biotin-H3K9me3 peptide binding; further: nearly all actives have a fitted effect of over 70% in size
# Target sequence (P83916 whole entry, looked up): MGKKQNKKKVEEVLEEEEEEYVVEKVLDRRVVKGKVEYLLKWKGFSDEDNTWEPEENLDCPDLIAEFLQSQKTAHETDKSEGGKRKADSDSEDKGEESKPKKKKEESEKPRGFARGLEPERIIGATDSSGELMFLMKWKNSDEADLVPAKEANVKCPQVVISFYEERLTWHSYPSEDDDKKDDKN
#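 Compound inhibition of the preformed complex between 50 nM HP1-beta and 50 nM biotinylated H3K9me3 peptide was read by AlphaScreen. Buffer was PBS pH 7.4 with 0.01% Tween-20. Incubations ran 30 min at room temperature, with 10 ug/mL donor/acceptor beads.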
# G9a inh: inhibitors of human histone lysine methyltransferase G9a; Q96KQ7; G9a H3K9 monomethylation, AlphaScreen, 2 h; Potency, µM (top dose mostly 102 µM), for inactives: at the highest dose activity, negative = inhibition, usual class: inhibitors; 8.8% of 350,000 active; further: on the % scale 0 is the no-effect control and ±100 the full control effect; nearly all actives have a fitted effect of over 75% in size
# Target sequence (Q96KQ7 913-1193 limits assumed): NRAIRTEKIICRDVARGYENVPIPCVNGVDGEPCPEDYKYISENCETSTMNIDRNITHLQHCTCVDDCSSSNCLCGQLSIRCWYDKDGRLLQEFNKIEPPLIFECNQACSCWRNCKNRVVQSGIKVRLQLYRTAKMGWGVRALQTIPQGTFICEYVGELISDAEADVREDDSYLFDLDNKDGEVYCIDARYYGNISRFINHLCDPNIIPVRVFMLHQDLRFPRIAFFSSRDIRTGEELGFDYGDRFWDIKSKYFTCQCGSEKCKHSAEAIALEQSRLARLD
#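 AlphaScreen read-out: biotin-H3K9 peptide (500 nM) methylation by 20 nM enzyme with 20 uM SAM, 2 h at room temperature after 15 min compound preincubation; anti-monomethyl H3K9 antibody plus donor/acceptor beads, 10 min dark.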
# Sfp inh: Sfp phosphopantetheinyl transferase inhibition; Q9F4F7; Biochemical Sfp PPTase activity, qHTS; Potency, µM, inactives show largest response in the series, negative = inhibition, most hits filed as inhibitors; 3.5% of 310,000 active;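 further: the enzyme is Sfp with the accession as filed and its product quenches rhodamine fluorescence; 0% = enzyme reaction without inhibitor and -100% = no enzyme wells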
#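 Fluorescence-quenching assay: 15 nM Sfp-PPTase preincubated 15 min at room temperature with compound, then 5 uM rhodamine-CoA and 12.5 uM BHQ-2-labelled YbbR peptide added. Fluorescence (ex 525/em 598 nm) read at start and after 30 min; difference gives rate.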
# Active calls of the source: *; u = inconclusive; x = no result given; ! = not active in a repeat; [ ] = another dose, or the depositor's remark. Compounds with a hit are over-represented: about 12% of the library has one in this group of screens. The call rests on the fitted dose curve; in most records, active means well fitted curve in the direction sought with a large enough effect; inconclusive means small, poorly fitted or top-dose-only effect, or another doubt; inactive means no such curve, though single readings can be large; an effect the other way counts as inactive or inconclusive. Potency means the concentration at half of the fitted maximal effect.
SMILES,BAZ2B block,JMJD2A Tudor,L3MBTL1 inh,HP1b chromo inh,G9a inh,Sfp inh
COc1ccc(OC)c(NC(=O)c2nc(S(=O)(=O)Cc3ccccc3)ncc2Cl)c1,-35%,-18%,x,-13%[57 µM],35µM*,-5%
COc1cccc(/C=N/N2CCN(c3ccncc3S(=O)(=O)N3CCCCC3)CC2)c1,40µM*,u,-20%,u,50µM*,-15%
CCOc1ccc(NC(=O)CN2CCN(CC(=O)Nc3ccc(N(CC)CC)cc3)CC2)cc1,-2%,-6%,x,20%[57 µM],u,x
Cc1cc(C(=O)CSc2cccc[n+]2[O-])c(C)n1-c1ccccc1,u,-25%,-9%[11.4 µM],16%,u,-10%
Cc1sc(N)nc1-c1ccc2c(c1)OCCO2,-5%,-26%,-3%,1%,35µM*,79µM*
CC(=O)C1=C(O)C(=O)N(Cc2ccco2)C1c1ccc(F)cc1 (stereo not given),-15%,-19%,-1%,25%,u,45µM*
COc1ccc2oc(C(=O)OCC(=O)NCc3ccccc3OC)c(C)c2c1,0%,-21%,-3%,0%,-34%,x
O=C(O)C1CSC(c2ccco2)N1 (stereo not given),50µM*,-22%[11.4 µM],44%,40µM*,3.2µM*,u
Cc1ccc(C(=O)c2coc3c2C(=O)C(=O)c2ccccc2-3)cc1,u,u,x,-25%,40µM*,45µM*
COc1ccc(-c2nc3cccc(OC)c3c(=O)n2Cc2ccccc2)cc1COc1ccc(NC(C)=O)cc1,x,50µM*,x,x,x,x
COC(=O)c1ccccc1NC(=O)NC1CCN(Cc2ccccc2)CC1,0%,-15%,9%,5%,-21%[59 µM],13%
CCOC(=O)c1cnc2ccccc2c1Nc1cc(C(=O)O)ccc1C,-1%,-3%[11.4 µM],x,49%,50µM*,24%
COc1cc(/C=c2/sc3nc(-c4ccccc4)c(-c4ccccc4)n3c2=O)cc(OC)c1OC,-36%,-17%,-11%,-8%,u,17%
O=C(Nc1cccc(Cl)c1N1CCCC1)c1cccc(-c2cc3ccccc3oc2=O)c1,10%,0%,10%,44%,35µM*,7%
O=C(NC1CCCCCC1)C1c2ccccc2C(=O)N1Cc1ccc(F)cc1 (stereo not given),16%,-4%,x,67%,24%[59 µM],x
O=C(N/N=C\c1ccc(F)cc1)c1csnn1,-15%,-19%,-1%,22%,1.6µM*,1.4µM*
CCN=C1S/C(=C\c2ccc(Sc3ccc(Cl)cc3)o2)C(=O)N1CC,27%,46%,6%,163%,148%,1%
O=C(O)CCC(=O)OCCN(Cc1ccc(Oc2ccc([N+](=O)[O-])cc2)cc1)C(=O)C(Cl)Cl,x,-12%,x,24%,x,x
CC1(C)CC2(C)Nc3ccccc3N2C(=S)N1 (stereo not given),-9%,-14%,1%,16%,6%[59 µM],-17%
O=S(=O)(Nc1cccc(-c2ccc(N3CCCC3)nn2)c1)c1ccccc1C(F)(F)F,2%,-13%,x,10%[57 µM],-2%[59 µM],x
O=C(CSc1ccc2nnc(-c3ccc(F)cc3)n2n1)N1CCCc2ccccc21,3%,2%,6%,-2%,4%,-29%
C#CCOCCOCCOCCNc1nc(N2CCN(C(=O)[C@H](Cc3cc4ccccc4[nH]3)n3cc([C@@H](N)CC(C)C)nn3)CC2)nc(N2CCN(C(=O)[C@H](Cc3cc4ccccc4[nH]3)n3cc([C@@H](N)CC(C)C)nn3)CC2)n1,45µM*,45µM*,u,u,u,16µM*
COc1cccc(/C=N/Nc2snc(SC)c2C#N)c1O,-36%,-35%[57.1 µM],-8%,11%,50µM*,7%
COc1cc(/C=N\NC(=O)c2ccc(-c3ccccc3)cc2)ccc1OCC(N)=O,-2%,89µM*,x,11%,0%,-19%
O=C(COc1ccc2ccccc2c1)NCCNC(=O)COc1ccc2ccccc2c1,u,-13%,x,8%,u,2%
SMILES,BAZ2B block,JMJD2A Tudor,L3MBTL1 inh,HP1b chromo inh,G9a inh,Sfp inh
O=C(CSc1oc(-c2ccccc2)nc1S(=O)(=O)c1ccc(Br)cc1)c1ccccc1,-1%,-5%,x,32%,u,x
COc1ccc(-n2c(Cc3cccn3C)nnc2SCC(=O)N2CCOCC2)cc1,-6%,-25%,1%,27%,71µM*,2%
CC1(C)OC(c2ccccc2)=C/C(=C\C=N\NC(=O)c2ccncc2)O1,71µM*,-29%,-29%,7%,43%[12.7 µM],3%
COC(=O)c1sc2nc(N)c(C#N)cc2c1N,-32%,-15%,4%,15%,45µM*,-18%
COc1ccc(NC(=O)c2cnn(-c3ccccc3)c2C)cc1,-5%,-8%,2%[2.29 µM],28%,10%[0.501 µM],12%
Nc1c(Cl)cc(N=Nc2ccccc2)cc1Cl,x,14µM*,x,u,x,x
CCC(C)c1ccccc1OCCOCCN1CCCC1 (stereo not given),u,2.5µM*,-8%,u,13µM*,-9%
CCOC(=O)N1CCc2c(sc(NCc3sccc3C)c2C(=O)Nc2cc(Cl)ccc2OC)C1,-36%,u,x,-24%,3.5µM*,x
Cc1nn2c(C)c(C(=O)Nc3ccccc3)cnc2c1C#N,-1%,-12%,x,13%,16µM*,14%
COc1ccc(C2=NN(C(=O)CCC(=O)O)C(c3ccc([N+](=O)[O-])cc3)C2)cc1 (stereo not given),-2%,-12%,10%,13%,40µM*,8%
COc1ccc(/C=C(\C#N)C(=O)NCc2cccnc2)cc1OC,-6%,-13%,3%,2%,6%,15%
Cc1ccsc1S(=O)(=O)N1CCCC(CCC(=O)NCc2ccccc2F)C1 (stereo not given),-16%,-16%,0%,57%,79µM*,-1%
COCCn1c(-c2ccc(OC)cc2)cnc1SCC(=O)Nc1cc(C)on1,-11%,-18%,x,24%,79µM*,4%
Cc1nnc(N2CCC(C(=O)NC(C)C)CC2)c2nn(-c3ccc(Cl)cc3)c(C)c12,-3%,8%,x,28%,7%[59 µM],x
C#CCOCCOCCOCCNc1nc(N2CCN(C(=O)C(CCC(=O)O)n3cc(C(N)CC(C)C)nn3)CC2)nc(N2CCN(C(=O)C(Cc3cc4ccccc4[nH]3)n3cc(C(N)Cc4ccc(O)cc4)nn3)CC2)n1 (stereo not given),45µM*,56µM*,-29%,9%,3%[12.7 µM],-3%
COc1ccc(OCCOCCOc2ccc(C)cc2[N+](=O)[O-])cc1,9%,-4%,7%,40%,19%[59 µM],6%
O=C(NCc1cccs1)C(=O)NCC1OCCCN1S(=O)(=O)c1cc(F)ccc1F (stereo not given),-4%,-21%,x,6%,x,13%
Cc1cc(OCC(=O)Nc2nc3c(s2)CCCC3)cc(C)c1Cl,-14%,-15%,x,-9%,u,x
CCN1/C(=C/C=C/c2oc3ccc(-c4ccccc4)cc3[n+]2CC)Oc2ccc(-c3ccccc3)cc21,28µM*,u,-89%,-20%,x,11µM*
NC(=O)C[C@@H]1N[C@]2(C(=O)Nc3ccccc32)[C@@H]2C(=O)N(C3CCCCC3)C(=O)[C@H]12,-2%,-2%,6%,7%,-32%,21%
